Assay results: ChEMBL document CHEMBL3988442, “University of Dundee, Small-Polar-MMV Screening Library” (2021)
Screen size: about 38,000 compounds; about 1,200 (3.2%) showed an effect of 50% or more. The median lay at about -58%. Only a selection was taken, and strong results are over-represented in it overall.

system: Plasmodium falciparum; assay: Calibr Malaria Delayed Death Assay SOP; type: functional, organism-based; set-up: scale not given: in the data most compounds retested in dose-response had high values; conditions: concentration 4.99e-06 (unit not given; other assays of the set use mol/L)

SMILES | Percent Effect
CC(C)(C)c1cnc(CN(Cc2cccnc2)CC2CCCO2)o1 (stereo not given) | 21.12%
Cc1cc(NCCO)nc(-c2ccccc2O)n1 | -228.5%
O=C(O)C(F)(F)F.O=C1[C@H]2CN(S(=O)(=O)C3CC3)C[C@H]2CN1Cc1cccnc1 | -0.2941%
CC(=O)N1CCCC2(C1)CN(C(=O)Cc1ccccc1)CCO2 (stereo not given) | -122.2%
Cn1c(CC(=O)O)c(Sc2ccccc2)c2ccccc21 | -130%
CC/N=c1\nc(NCC)nc2n1C(O)(Nc1cc(Cl)ccc1Cl)CS2 (stereo not given) | -3.589%
Cc1ccc(CN2CCc3c(COC(C)C)nn(C)c3C2)s1.O=C(O)C(F)(F)F | -19.42%
Cn1cc(CN2C[C@H]3CCN(C(=O)c4cscn4)C[C@H]3C2)cn1.O=C(O)C(F)(F)F | -59.18%
CCCN1CCCn2nc(CNS(=O)(=O)c3ccc(F)cc3)cc2C1 | -65.3%
Cc1cc2n(n1)CC(CNC1CCN(C(=O)C3CC3)CC1)CN2 (stereo not given) | -153%
Cc1ccc(S(=O)(=O)Nc2ccc(-n3ccnc3C)nc2)cc1N(C)C | -25.67%
CN(Cc1cccnc1)Cc1cncc2c1CCN(c1ccccn1)C2.Cl.Cl.Cl | -32.27%
CN(C)CC(=O)N1CCC2(CC1)Cc1ccccc1CN(C)C2=O.O=C(O)C(F)(F)F | -24.83%
O=c1n(CCNCc2ccc3ccccc3c2)nc2ccccn12 | -86.86%
CC(C)CCN1C2(CCN(C(=O)C3(C)CC3)C2)c2ccccc2S1(=O)=O (stereo not given) | -11.02%
Cc1ccc(S(=O)(=O)N2CCN(C)c3ccncc32)cc1F | 60.6%
CN(C)CC(=O)N1CCc2ncnc(-c3cncnc3)c2CC1.O=C(O)C(F)(F)F | -41.61%
O=C(O)C(F)(F)F.O=C(O)C(F)(F)F.c1cc(CN2CCC3(CC2)COC(COCC2CC2)C3)ccn1 (stereo not given) | -17.94%
COc1cccc(Cn2cc(N3C(=O)[C@H]4CCCC[C@H]4C3=O)cn2)c1 | -60.69%
CCC1CN(CC(=O)NCCN2CCCCC2)c2ccccc2S1 (stereo not given) | 71.16%
Cc1cc2n(n1)CC(CNC1CCN(Cc3ccncc3)CC1)CN2 (stereo not given) | -3.89%
CN(Cc1cc2n(n1)CCCNC2)Cc1n[nH]c2c1CCC2 | -43.74%
Cc1ccn(CCC(=O)NCc2ccc(C)o2)n1 | -117.2%
Cc1cc(C(=O)N2CCN(c3nc4c(C)cccc4s3)CC2)no1 | -18.05%
CNS(=O)(=O)CC(=O)NC(C)Cc1ccccc1Br (stereo not given) | -190.6%

SMILES | Percent Effect
COc1ccc(CN)c(OC(F)F)c1.Cl | -30.28%
CC(C)N1CCC(Cc2cc(-c3cc(F)ccc3C(=O)O)ncn2)C1 (stereo not given) | -123.1%
Cc1cc(S(=O)(=O)N2CCCc3ccccc32)sc1C(=O)O | -124.8%
CCOc1ccc(NC(C)C(=O)Nc2cc(C)no2)cc1 (stereo not given) | -61.09%
OC1(CN2CCOC(Cn3cncn3)C2)CCCCC1 (stereo not given) | -41.07%
Cc1ccc(CN(Cc2[nH]cnc2C)C2CC(C)(C)NC(C)(C)C2)o1.O=C(O)CC(O)(CC(=O)O)C(=O)O | -80.85%
Cc1c[nH]c(CN2CCOC(c3ccc(Cl)c(Cl)c3)C2)c(C)c1=O (stereo not given) | -31.43%
Cc1ccc(CNc2cc3c(cc2Cl)NC(=O)CO3)cc1C | -53.48%
CC(C)Nc1ccnc(N2Cc3cnc(C(C)(C)C)nc3C2)n1 | 49.86%
O=C(O)C(F)(F)F.O=C1N(CC2CC2)CCC12CCN(c1ncccn1)CC2 | 4.695%
CN(Cc1ccc(-n2cccn2)cc1)c1nc(N)nc2c1CCNCC2 | 57.31%
CN(Cc1cc2n(n1)CCNC2)Cc1n[nH]c2c1CCCCC2 | -6.476%
O=C(Cn1c(=O)oc2ccccc21)NCC1(O)CCc2ccccc21 (stereo not given) | -139.2%
CCSc1ncc(-c2cc(C3CCC3)nc(N)c2C#N)cn1 | -33.43%
O=C(O)C(F)(F)F.O=C(c1ccc(O)cc1)N1C[C@@H]2OCCN(c3ncccn3)[C@@H]2C1 | 6.308%
O=C(c1ccc(S(=O)(=O)NCc2ccon2)cc1)N1CCOCC1 | -26.34%
O=C(C1CCCO1)N1CCC2(CC1)COCCN2CC1CC1 (stereo not given) | -162.7%
COC(=O)CNC(=O)CCCn1cnc2ccccc2c1=O | -30.86%
CC(NC1CCCC1)c1ccccc1-n1cccn1 (stereo not given) | 80.66%
c1ccc2c(c1)cnn2CCCNC1CCOC2(CCOCC2)C1 (stereo not given) | 68.4%
CCCN(Cc1cccnc1)C1CC(C)(C)NC(C)(C)C1.O=C(O)CC(O)(CC(=O)O)C(=O)O | 76.54%
Cc1cc(C)c2cc(CNCc3ccco3)c3nn(C)c(=O)n3c2c1 | 74.31%
O=C(O)C(F)(F)F.O=C(c1ccnnc1)N1C[C@@H]2C[C@@H](c3nc(C4CC4)cs3)O[C@@H]2C1 | -41.35%
Cc1c(C(=O)N(C)C)cccc1N(C)S(C)(=O)=O | -103.2%
O=C(c1cc(C2CC2)no1)N1C[C@H]2CC[C@@H]1CN(Cc1ccccn1)C2 | 5.083%

SMILES | Percent Effect
Cc1cccc(CN(Cc2cccnc2)C2CC(C)(C)NC(C)(C)C2)n1.O=C(O)CC(O)(CC(=O)O)C(=O)O | 40.19%
CC(C(=O)Nc1ccccc1Sc1ccccc1)S(C)(=O)=O (stereo not given) | -117.7%
O=C(O)C(F)(F)F.O=C(O)C(F)(F)F.O[C@@H]1CCN(CC2CCOC2)[C@H]1Cc1cccnc1 (stereo not given in full) | -68.9%
CN1CCN(S(=O)(=O)c2cccc(F)c2)c2cnccc21 | 11.1%
O=C(O)Cn1ccc(=O)c2cc(Cl)ccc21 | -122.9%
Cc1cc(C)c(S(=O)(=O)Nc2cccc3c2OCCO3)cc1C(=O)O | -20.88%
COCCCN1CCCN(C(C)C(=O)Nc2cccc(I)c2)CC1 (stereo not given) | 89.66%
Cc1ccccc1CN1CCC(NCC2CNc3ccnn3C2)CC1 (stereo not given) | 66.35%
Fc1cnc(N2CCN3C[C@H](Oc4cccnc4)C[C@H]3C2)nc1.O=C(O)C(F)(F)F.O=C(O)C(F)(F)F.O=C(O)C(F)(F)F | -67.51%
CCc1n[nH]c(C2CN(C(=O)CCCn3cccn3)CCO2)n1 (stereo not given) | -94.04%
Cc1cc(CNC(=O)NCc2cccs2)no1 | -38.54%
Cc1cc(S(=O)(=O)N2C[C@H](C3CC3)[C@@H](N)C2)c(C)s1 | 85.63%
COc1ccc(-c2c(C)nn3c(=N)c(C#N)n[nH]c23)cc1OC | 87.26%
c1cnc(N2CC3(CCN(C4CCOC4)CC3)c3ccccc32)nc1 (stereo not given) | -111.6%
COCCN(Cc1ccccc1)C(=O)c1cnn(C)c1C | -75.6%
Cc1ccc(C(=O)N2CCC3(CCN3Cc3ccc(F)cc3)C2)cn1.O=C(O)C(F)(F)F (stereo not given) | -82.72%
NCC(CO)Cc1ccc(C(F)(F)F)cc1 (stereo not given) | -43.7%
c1ccc(C2(NCC3CNc4ccnn4C3)CCC2)cc1 (stereo not given) | 13.04%
CN1CCN(C2COC3(CCN(Cc4ccsc4)CC3)C2)CC1.O=C(O)C(F)(F)F.O=C(O)C(F)(F)F (stereo not given) | -16.23%
Cc1ccc2c(c1)CCC21CCN(CCO)CC1 | 15.58%
CN(Cc1cccnc1)CC1CC12CCCC2 (stereo not given) | -51.15%
c1cncc(-c2ccc3c(c2)CCC32CCNCC2)c1 | 86.19%
O=C(NCCN1CCCC1)c1cc2c(s1)CCN2C(=O)c1ccccc1 | -40.79%
CC(O)CN1CCc2onc(-c3ccccc3F)c2C1 (stereo not given) | -120.6%
COC[C@@H]1CCC[C@@]12CN(C(=O)N1CCCC1)CCO2 | -140.1%

SMILES | Percent Effect
CS(=O)(=O)NCc1ncn2c1CN(C(=O)C1CCCCC1)CCC2 | -51.87%
NCC1Cc2cc(-c3nccc(N4CCC(O)CC4)n3)cc(F)c2O1 (stereo not given) | 83%
Cn1cccc1C(=O)N1CCCn2nc(CCC(=O)NC3CC3)cc2C1 | -14.31%
Cc1ccc(C(C(=O)N2CCC(Cc3noc(C)n3)CC2)N(C)C)cc1 (stereo not given) | 25.87%
O=C(CN1C[C@H]2CC[C@@H]1CN(Cc1ccccn1)C2)Nc1ccccc1 | 82.97%
Cc1cc(NC(=O)Cn2ccc(-c3ccc4c(c3)OCO4)n2)n(C)n1 | -110.5%
Cc1nn(C)c(Oc2ccccc2)c1CNC1CCCCNC1=O (stereo not given) | -0.05055%
CCOC(=O)[C@H]1[C@@H](O)C(=O)N(C)C12CCN(S(=O)(=O)CC)CC2 | -82.82%
Cc1cc(F)ccc1S(=O)(=O)N1CCN(C)c2ccncc21 | 20.68%
Fc1cccc(C2(CNC3CCCNC3)CCOCC2)c1 (stereo not given) | -89.15%
CN(Cc1cccnc1)CC1CC12CCN(Cc1nccs1)CC2 (stereo not given) | -24.57%
CCSc1cc(C(=O)NC2CCN(C(=O)c3ccncc3)CC2)ccn1 | -119%
COc1ccc(-c2ccccc2CCN)c(OC)c1 | 80.76%
Cc1nccc(CNC(=O)N(CCCO)C2CCc3ccccc32)n1 (stereo not given) | -86.6%
CC(C)Nc1cc(N2CCC(n3cc(CCO)nn3)CC2)ncn1 | -78.28%
Cc1ccc(S(=O)(=O)N2C[C@H](C3CC3)[C@@H](N)C2)cc1F | 14.36%
COCC(=O)N1CCO[C@]2(CCC[C@H]2COC)C1 | -73.03%
COc1cccc2c1ccn2CC(=O)Nc1nc[nH]n1 | -178.4%
CN(CCO)c1nc(-c2ccccn2)nc2c1CCNC2 | -87.29%
COc1nccc(N2CC[C@@H](N3CCC(O)CC3)[C@H](O)C2)c1C#N | -80.42%
NC1CCCc2nc(-c3ccccc3)ncc21 (stereo not given) | -87.16%
Cc1cc(C(=O)NCc2ccco2)nn1C | -62.29%
Cc1ccccc1C(C(=O)NCCn1cccc1)N(C)C (stereo not given) | 36.37%
Cc1cc(CNCC2(O)CCOCC2)ccc1F | 16.95%
CC(=O)N1CCc2c(nc(-c3ccccn3)nc2N(C)CC(O)CO)C1 (stereo not given) | -23.68%
